DT40 TDP1 CPT: DT40-hTDP1 cell growth loss with CPT; chicken DT40 Tdp1-/-;hTDP1 cells + 20 nM CPT, ATP luminescence, 48 h; Potency, µM (top dose mostly 46.2 µM), for inactives: top-dose activity change, negative = growth inhibition, usual class: inhibitors; 420,000 tested, 12% active; further: potency means the concentration at half of the fitted maximal effect; on the % scale 0 is the no-effect control and ±100 the full control effect; nearly all actives have a fitted effect of over 55% in size
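Cell growth measured by CellTiter-Glo luminescence after a minimum 48 h, 37 C compound exposure with 20 nM CPT in Tdp1-knockout DT40 cells stably expressing hTDP1, seeded 400/well; qHTS titration format.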
TDP1 cell noCPT: qHTS for Inhibitors of human tyrosyl-DNA phosphodiesterase 1 (TDP1): qHTS in cells in absence of CPT. Potency, µM (top dose mostly 46.2 µM), for inactives: top-dose activity change, negative = growth inhibition, most hits filed as inhibitors. 420,000 tested, 15% active. DT40 Tdp1-/- hTDP1 cells, no CPT, ATP luminescence, 48 h. AID 686978, 2013; further: potency means the concentration at half of the fitted maximal effect; on the % scale 0 is the no-effect control and ±100 the full control effect; nearly all actives have a fitted effect of over 55% in size
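Luminescent ATP content (CellTiter-Glo) served as the growth readout. Knockout chicken DT40 cells expressing human TDP1 were exposed to compounds without camptothecin for a minimum 48 hr at 37 °C.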
DRD3 agonist: D3 dopamine receptor (human) agonism; D3R DiscoveRx beta-arrestin cells, luminescence, 90 min; max activation, %; 410,000 tested, 0.58% active; AID 652048; in the data active means max activation above about 30%; further: 0% is about no effect
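Agonist-mode cell screen: cells plated at 1500/well and incubated overnight at 37 °C, then exposed to library compounds for 90 min at 37 °C. Detection reagent was added for 30–60 min at room temperature, and luminescence was read.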
ClpP mod: qHTS Assay for Activators of ClpP; Potency, µM (top dose mostly 57.5 µM), inactives show at the highest dose activity change, negative = active; ATP-dependent Clp protease proteolytic subunit (Bacillus subtilis (strain 168)), P80244; 340,000 tested, 1.9% active; purified B. subtilis ClpP, FRET peptide cleavage, 20 min; AID 651965, 2013; active means well fitted falling curve with a large enough effect; inconclusive means small, poorly fitted or top-dose-only effect; inactive means no such curve, though single readings can be large or run the other way; further: potency means the concentration at half of the fitted maximal effect; the source files actives as falling curves though it sought activators and does not explain the sign; nearly all actives have a fitted effect of over 65% in size
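Buffer: 100 mM Tris/HCl pH8, 100 mM KCl, 0.05% low protease BSA, 2.5% glycerol, 0.01% Tween-20. ClpP 10 microg/mL final; 20 min RT; delta FRET normalized to ADEP and DMSO controls.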
D3 antag: antagonists of human D3 dopamine receptor. 360,000 tested, 2.5% active. D3R cells, DiscoveRx beta-arrestin luminescence, antagonist mode; hits give low values. max response, negative = inhibition, %. AID 652054; in the data active means max response below about -50%; inconclusive means no clear call, values can overlap the other calls; further: on the % scale 0 is the no-effect control and ±100 the full control effect
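Cells expressing the human receptor were seeded at 1500 cells/well, incubated overnight at 37 degrees C in 5% CO2, then exposed to library compounds with dopamine controls for 90 minutes at 37 degrees C before luminescent detection.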
IL1B secr inh: inflammasome signaling inhibition, IL-1 beta readout; THP-1 LPS/ATP IL-1B secretion, AlphaLISA, 16 h; hits give low values; activity change, % at 57.5 µM; 360,000 tested, 4.7% active; AID 743279; in the data active means activity change below about -50%; inconclusive means mostly about -30% to -49%; further: on the % scale 0 is the no-effect control and ±100 the full control effect
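THP-1 cells pretreated 1 hr with compounds (up to 57.5 uM final), then stimulated with LPS (250 ng/mL final) plus ATP (1.25 mM final); secreted IL-1B measured by AlphaLISA after 16 hr, decreased signal indicating inhibition.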
The depositor's hits bear a star; ? = inconclusive; · = no result shown; [ ] = another dose, or the depositor's remark. The list is not random: actives were taken first. Their share in the collection is about 21%. Unless noted, the call rests on the fitted dose curve; in most records, active means well fitted inhibition curve with a large enough effect; inconclusive means small, poorly fitted or top-dose-only effect; inactive means flat fitted curve, though single readings scatter.

SMILES	DT40 TDP1 CPT	TDP1 cell noCPT	DRD3 agonist	ClpP mod	D3 antag	IL1B secr inh
COC(=O)c1ccccc1C(=O)c1ccc(OCCN2CCCCC2)cc1	?	-28%	-22	·	·	·
CN(CC(=O)Nc1ccccc1-c1ccccc1)C1CCCCC1	23µM*	?	-6	0%	12	-10
O=c1c(O)c(-c2ccc(O)c(O)c2)oc2c(O)c(O)cc(O)c12	18µM*	?	·	·	·	·
N#CC(C#N)=NNc1ccc([N+](=O)[O-])cc1	21µM*	23µM*	-10	·	?	-91*
CCCC(C)c1nnc(NC(=O)CCS(=O)(=O)c2ccccc2)s1 (stereo unspecified)	7.3µM*	4.1µM*	3	·	0	-96*
c1ccc2c(c1)[IH]c1ccccc1-2	0.052µM*	0.052µM*	-6	1%	0	-94*
CCCCCCCSc1cc(OC)c(CCNC)cc1OC	?	15µM*	-20	-1%	-10	-79*
COc1ccc(C2C=C(c3ccccc3)Nc3nc(NC(=O)/C=C/c4ccccc4Cl)nn32)cc1 (stereo unspecified)	5.2µM*	3.7µM*	4	3%	·	·
COc1ccc(N2C(=O)CC(N3CCC(n4c(=O)[nH]c5ccccc54)CC3)C2=O)cc1 (stereo unspecified)	?	?	2	-1%	19	31
Cc1oc(-c2ccccc2F)nc1CS(=O)(=O)CC(=O)N1CCN(c2cccc(C(F)(F)F)c2)CC1	?	?	15	-20%	·	·
COc1ccc(NC(=O)c2c(C)nn(Cc3ccccc3Cl)c2Cl)cc1Cl	8%	?	-2	3%	-11	-13
N#CCn1c(CCl)nc2ccccc2c1=O	4.6µM*	2.6µM*	1	0%	-12	-56*
CCNC(=O)C1CCCN(Cc2cc(C(F)(F)F)ccc2Cl)CC1 (stereo unspecified)	26µM*	?	-20	1%	-76*	26
CN(C)c1ccc(C=Cc2ccnc3c(O)cccc23)cc1	?	13µM*	12	-1%	22	64
CCOC(=O)C1(CCCc2ccccc2)CCN(C2CCC2)CC1	-23%	?	-13	·	-17	-24
O=C(c1ccc(Cl)cc1)N1CCC2(CC1)OCCO2	7%	3%	5	-1%	3	5
CCCCn1c(O)c(C(CC)=NC(C)c2ccccc2)c(=O)[nH]c1=O (stereo unspecified)	?	26µM*	22	0%	15	41
CC(Cc1ccccc1)N(C)CC1C(=O)C2CCC1C2 (stereo unspecified)	?	-23%	-26	-4%	-18	-10
COC(=O)C1=C(c2cccc(NC(C)=O)c2)C[C@@H]2CC[C@H]1N2C	-1%	-7%	-6	2%	6	4
Cc1ccc([C@H]2C[C@@H](n3cc(C4CC4)nn3)[C@H](O)CN2Cc2cccs2)cc1	-29%	-21%	5	-6%	4	3
COc1ccc(-c2nn(CCC#N)cc2C(=O)Nc2ccccc2Br)cc1	-1%	?	-11	·	-19	18
Nc1cc(Cl)c2nonc2c1[N+](=O)[O-]	0.73µM*	0.65µM*	-15	-5%	-58*	-102*
Cc1ccc(Cn2cccc(C(=O)Nc3nc4ccc(C)cc4s3)c2=O)cc1	-13%	-11%	-14	-1%	·	·
c1ccc(-c2ccc(-c3[nH]ncc3CN3CCC(N4CCSCC4)CC3)cc2)cc1	?	?	-5	-1%	-9	-19
c1cnc(N2CCC3(CCNCC3)CC2)nc1	?	23µM*	·	·	·	·
SMILES	DT40 TDP1 CPT	TDP1 cell noCPT	DRD3 agonist	ClpP mod	D3 antag	IL1B secr inh
CC(C)(C)c1nc(N2CCN(C(=O)c3ccco3)CC2)c2nnn(Cc3ccccc3Cl)c2n1	?	21µM*	8	-23%	23	-9
COc1ccc(NC(=O)CN2CC=C(c3ccccc3)CC2)cc1S(=O)(=O)N1CCOCC1	0%	?	1	·	?	-13
CC(O)(CS(=O)(=O)c1ccccc1)C(=O)Nc1ccc(C(F)(F)F)cc1 (stereo unspecified)	-30%	-18%	-14	0%	-20	13
O=P(Nc1ccccc1)(Nc1ccccc1)Oc1ccc(Cl)cc1	-37%	-17%	3	-2%	7	22
Cc1ccc(C(=O)Nc2cnn(-c3ccc(C(=O)N(C)Cc4n[nH]c5c4CCCC5)cc3)c2)c(C)c1	15%[9.04 µM]	?	·	·	·	·
O=C(O)c1[nH]n(-c2ccc(S(=O)(=O)O)cc2)c(=O)c1N=Nc1ccc(S(=O)(=O)O)cc1	?	?	-26	1%	·	·
O=C1NC(=O)N(c2ccc(Cl)cc2)C(=O)/C1=C/c1coc2ccc(O)cc2c1=O	15µM*	15µM*	2	0%	-6	?
Cc1ccc(Cn2cccc(C(=O)Nc3cc([N+](=O)[O-])ccc3C)c2=O)cc1	-16%	?	-7	1%	·	·
O=C1C=CC(=O)C2C1C1(Cl)C(Cl)=C(Cl)C2(Cl)C1(Cl)Cl (stereo unspecified)	?	?	-1	1%	6	-103*
CN1C2CCC1CC(OC(=O)CCN1CCCC1)C2 (stereo unspecified)	-8%	-6%	-14	-2%	3	-4
CCOP(=O)(OCC)Oc1cc(C)c(N(C)C)c(C)c1	-29%	?	6	·	12	2
O.O.O.O=C([O-])C(O)C(O)C(=O)[O-].O=C([O-])C(O)C(O)C(=O)[O-].[K+].[K+].[Sb].[Sb] (stereo unspecified)	-9%	-29%	-11	·	·	·
CCn1ccnc1CN1CCCC(C(=O)c2ccc(SC)cc2)C1 (stereo unspecified)	?	18µM*	-6	·	-21	-1
COc1c(C)cc(Br)cc1C(=O)Nc1ccc(-c2nc3ncccc3o2)cc1	6.5µM*	4.6µM*	10	-11%	·	·
CN1CCCCC1c1cccnc1 (stereo unspecified)	-3%	-2%	·	·	·	·
